# Cycloheximide cs: affects cycloheximide protein synthesis inhibition readout, counter-screen; cell reporter, cycloheximide protein synthesis inhibition counterscreen; max response, %; hit rate 12% among 300,000; AID 2314; in the data active means max response mostly above about 13%, no sharp cut-off; inactive means mostly below about 14%; further: read at 38.3 µM for the half of the compounds with a filed dose; 0% is about no effect
# SARS PLP yeast: SARS-CoV PLP inhibition in yeast; hit rate 0.19% among 330,000; Potency, µM (top dose mostly 32.9 µM), for the others: top-dose activity, positive = growth rescue, most hits filed as activators; S. cerevisiae expressing SARS-CoV PLpro, growth rescue; calls by dose curve; further: potency means the concentration at half of the fitted maximal effect; 0% is about no effect; nearly all actives have a fitted effect of over 55% in size
# Pf growth 96h: P. falciparum growth inhibition at 96 hour, primary screen for plastid delayed-death inhibitors. P. falciparum luciferase reporter growth, 96 h. AID 504834. Potency, µM (top dose mostly 28.7 µM), inactives show top-dose activity change, negative = inhibition, most hits filed as inhibitors. hit rate 6.9% among 320,000; further: potency means the concentration at half of the fitted maximal effect; on the % scale 0 is the no-effect control and ±100 the full control effect
#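 Plates of compound plus infected erythrocytes (2% hematocrit, 0.05% parasitemia final) incubate 96 hours, 37 C, 5% CO2. Detection reagent added; reduced luminescence from the parasites' luciferase reporter flags inhibition.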
# AMA1-RON2 inh: AMA1-RON2 (P. falciparum) interaction inhibition; AlphaScreen AMA1-biotinylated RON2 peptide binding; Potency, µM (highest dose often 58.2 µM), for the others: top-dose activity change, negative = inhibition, usual class: inhibitors; hit rate 0.2% among 360,000;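 further: potency means the concentration at half of the fitted maximal effect; 0% = vehicle wells and -100% = peptide control; nearly all actives have a fitted effect of over 45% in size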
#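 AMA1 (3D7) with his tag at 25 nM final met compounds first, then biotinylated RON2 peptide at 25 nM; detection used donor plus acceptor beads, 10 µg/mL apiece, read by AlphaScreen after 30 min at room temperature.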
# Shiga inhibitor: blocks Shiga toxin action in Vero cells. Vero cells, Shiga toxin protein synthesis inhibition reporter. inhibition, % at 38.7 µM. hit rate 9.2% among 290,000. AID 2315; in the data active means inhibition mostly above about 28%, no sharp cut-off; inactive means mostly below about 43%; further: 0% is about no effect
# Pf growth 48h: inhibits P. falciparum growth in the first generation, 48 h | P. falciparum luciferase growth in erythrocytes, 48 h | Potency, µM (series often up to 28.7 µM), for inactives: at the highest dose activity change, negative = inhibition, actives largely listed as inhibitors | hit rate 5.9% among 310,000 | AID 504832; further: potency means the concentration at half of the fitted maximal effect; on the % scale 0 is the no-effect control and ±100 the full control effect
#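 First compound was added to culture medium, then infected red cells at 0.1% parasitemia and 2% hematocrit (final). After incubation at 37 C under 5% CO2, luciferase detection reagent was dispensed and light output recorded.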
# * hit, by the source's call; ? = inconclusive; . = no result shown; [ ] = another dose, or the depositor's remark. Most compounds without a hit are left out; they make up all but 19% or so of the library. Unless noted, the call rests on the fitted dose curve; in most records, active means well fitted curve in the direction sought with a large enough effect; inconclusive means small, poorly fitted or top-dose-only effect, or another doubt; inactive means no such curve, though single readings can be large; an effect the other way counts as inactive or inconclusive.
SMILES,Cycloheximide cs,SARS PLP yeast,Pf growth 96h,AMA1-RON2 inh,Shiga inhibitor,Pf growth 48h
CC(=O)ON=C1C=CC(=C(C#N)c2ccccc2)C=C1,.,.,.,28µM*,.,.
CC(=O)Oc1cc2oc(=O)cc(C)c2cc1Cl,2,0%,21%,5%,2,19%
COc1ccc(C(C)(NC(C)=O)c2nc(-c3cncnc3)cs2)cc1 (stereo not drawn),.,.,.,-4%,.,.
C=CCNc1nc(-c2cccc(OC)c2O)nc2ccccc12,-3,5%,?,-11%,32,?
CCC(Sc1nc2ccsc2c(=O)n1Cc1ccc(C(=O)O)cc1)C(=O)Nc1ccc(C)c(Cl)c1 (stereo not drawn),0,0%,?,-6%,-6,?
COc1ccc(C(C)(O)c2nc(-c3cccc(C(F)(F)F)c3)cs2)cc1 (stereo not drawn),.,.,.,15%,.,.
COC(=O)c1ccc(NC(=O)c2ccc(C)cc2)o1,22*,-9%,171%,-3%,48*,114%
N/C(=N\OC(=O)c1ccc2c(c1)OCO2)c1cccc([N+](=O)[O-])c1,31*,-1%,111%,0%,88,2%
COc1ccc2oc(=Nc3ccccc3)c(-c3nc4ccccc4[nH]3)cc2c1,59*,-14%,49%,-3%,71*,67%
CCCCNC(=O)Nc1nnc(C(C)(C)C)s1,13,1%,0%,3%,30,?
CCCCn1c(SCc2nc3ccccc3s2)nc2ccccc2c1=O,-3,-14%,0%,11%,-10,2%
CNC[C@@H]1Oc2cc(Br)ccc2S(=O)(=O)N([C@@H](C)CO)C[C@@H]1C,.,.,.,-3%,.,.
CCCCCCCCCCCCCCCC(=O)OC(CC(=O)O)C[N+](C)(C)C (stereo not drawn),.,.,-12%,2%,.,1%
Cc1ccc(C(=O)CC(Nc2ccc(F)cc2)c2ccccc2)cc1 (stereo not drawn),1,3%,?,?,-1,81%
O=C(c1ccco1)N1CCN(c2ncnc3c2cnn3-c2ccccc2)CC1,25*,-10%,.,-9%,41,7%
CCOC(=O)C1=C(C)N=C2SC(CC)C(=O)N2C1c1cccc(F)c1 (stereo not drawn),-1,-31%,10µM*,-9%,8,-5%
Cc1cc(C)nc(SCCS(=O)(=O)Cc2ccc(Cl)cc2)n1,6,11%,10µM*,2%,-9,4%
O=C(CC(c1ccccc1)c1ccccc1)Nc1ccc(O)cc1,-2,3%,-20%,0%,1,-4%
CN(Cc1ccc(C(C)(C)C)cc1)C(=O)C1CCN(C(=O)Nc2ccccc2)CC1,.,1%,13µM*,9%,.,10µM*
CS(=O)(=O)N1CC(C(=O)O)Oc2ccc(CC(=O)O)cc21 (stereo not drawn),1,-1%,118%,-4%,-6,23%
O=C(CN1C(=O)/C(=C/c2ccc(Cl)cc2)SC1=S)NC1C=CS(=O)(=O)C1 (stereo not drawn),9,2%,33%,0%,-4,45%
C#CCO[C@@H]1C[C@H](n2cnc3c(NC(=O)c4ccccc4)ncnc32)O[C@@H]1CO,21*,0%,99%,-5%,39,37%
CCOC(=O)c1ccc2c(c1)nc(-c1ccccn1)n2CC,61*,1%,140%,27%,107*,39%
CCOc1ccccc1NC(=O)C1CCN(c2ccc(S(=O)(=O)N3CCCC3)cc2)CC1,-4,3%,-23%[5.75 µM],-3%,1,4.7µM*
COc1ccc(CC(=O)Nc2ccc(-c3nc4cc(C)ccc4o3)c(O)c2)cc1OC,33*,7%,2%,30%,70,15%
SMILES,Cycloheximide cs,SARS PLP yeast,Pf growth 96h,AMA1-RON2 inh,Shiga inhibitor,Pf growth 48h
CC(/C=C/c1ccccc1)=N\Nc1nc(C)cc(C)n1,33*,?,10µM*,68%,44*,?
Cc1ccc(C(=O)N2CCCC(Nc3ccc(F)cc3)C2)cc1C (stereo not drawn),7,8%,0%,-3%,-5,?
O=C(OCC(O)C(O)C(O)C(SCc1ccccc1)SCc1ccccc1)c1ccccc1 (stereo not drawn),.,.,.,-13%,.,.
C/C(=N\NC(=O)CSCc1ccccc1Cl)c1cccc(NC(=O)c2ccccc2)c1,0,5%,28%,58%,13,?
Cc1noc2ncnc(Oc3ccc4ccccc4c3)c12,-1,?,0%,-1%,13,0%
Cc1ccc(-n2ncc3c(=O)n(CC(=O)NC4CCCCC4)cnc32)cc1C,17,5%,?,-1%,19,-5%
Nc1c(CO)nnn1-c1ccccc1,9,18%,-23%,-12%,37,1%
CC1Cc2ccccc2N1C(=O)Cn1cc([N+](=O)[O-])cn1 (stereo not drawn),-3,2%,48%,4%,-13,6%
COc1ccc(C2(C)NC(=O)N(CC(=O)Nc3ccc(Br)cc3F)C2=O)cc1OC (stereo not drawn),1,-2%,3.7µM*,1%,-6,?
Cc1ccccc1S(=O)(=O)Oc1ccc2ccc(O)cc2c1,32*,-5%,116%,-3%,.,56%
O=C(c1ccc(CN2CCOCC2)cc1)N1CCC(Cc2ccccc2)CC1,-6,-5%,2.9µM*,-6%,-15,-22%
COc1ccc(/C=N/Nc2nonc2N)c(OC)c1,14,0%,20%,6%,47,60%
CCOC(=O)C1=C(COC(=O)CNS(=O)(=O)c2ccc(NC(C)=O)cc2)NC(=O)NC1C (stereo not drawn),.,.,.,23%,.,.
CN(C1CCCCC1)S(=O)(=O)c1ccc(S(=O)(=O)N(CC(=O)Nc2ccccc2)C2CC2)cc1,3,0%,?,-3%,21,80%
O=C(Nc1nccs1)c1ccc(COc2c(F)c(F)cc(F)c2F)cc1,56*,-1%,25%,84%,80*,?
Cc1ccc(C(=O)Nc2ccccc2-c2ccccc2)o1,5,-10%,.,-5%,18,-2%
Cc1ccsc1/C=N/NC(=S)NCc1ccccc1,21,16%,-24%,71%,13,2.9µM*
Cc1nonc1C(=O)N/N=C/c1cc2c(cc1Br)OCO2,28*,1%,-24%,0%,46,7%
COc1cc(F)cc(-c2ccc3c(c2)c(-c2cccs2)c(-c2cc(OC)cc(OC)c2)n3C)c1,.,1%,?,-5%,.,9.3µM*
CCOC(=O)c1c(S(=O)(=O)Nc2ccc(C)cn2)c(C)n(C)c1C,5,7%,10µM*,12%,5,17%
O=C(Nc1ccccc1Br)c1ccc2nccnc2c1,35,-1%,0%,-8%,46*,181%
COc1ccc(/C=C2/CCc3ccccc3C2=O)cc1CN1CCOCC1,51*,2%,-18%,-28%,92*,31%
CC(C)CC(=O)Nc1ccc(N2CCOCC2)cc1,16,7%,.,4%,89*,36%
O=C(NNC(=S)NC(=O)c1cccnc1)c1ccc(Cl)cc1,19*,-10%,22%,91%,-26,?

# Bioassay records from PubChem BioAssay.
